Data published in PubChem BioAssay AID1159580 (chemical genetic matrix, 2015).
“And” between values parts separate entries of the source, which are not always exact repeats. Equal entries are not always repeated. Among all 5,500 compounds or so, about 2,000 (36%) were called active. Roughly 18% stayed inconclusive and do not appear here. Cut-off read from the data, not from the text of the source: active = normalized growth mostly below about 0.91 (no sharp cut-off); inconclusive = no clear call, values can overlap the other calls; inactive = mostly above about 0.92. Some of the results follow.

Assay: chemical genetic growth profiling, strain panel (AID 1159580);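 note: tested at 20 µM; growth read once vehicle control cultures reached saturation at 30 °C; 1 = growth at the plate median or of vehicle wells; lower values mean less growth of the strain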
Conditions: S. cerevisiae deletion strains, growth OD

Measured: normalized growth

C=CC(C)(O)CC/C=C(\C)CCC=C(C)C (configuration not stated)
inactive: locus YAL013W, strain DEP1, stronger effect = lower value 0.947 | locus YAL021C, strain ccr4, stronger effect = lower value 0.913 | locus YAL026C, strain drs2, stronger effect = lower value 0.958 | locus YAL030W, strain snc1, stronger effect = lower value 0.986 | locus YBL061C, strain skt5, stronger effect = lower value 0.951 | locus YBR009C, strain hhf1, stronger effect = lower value 0.923 | locus YBR021W, strain FUR4, stronger effect = lower value 0.863 | locus YBR023C, strain chs3, stronger effect = lower value 0.938 | locus YBR171W, strain sec66, stronger effect = lower value 0.965 | locus YBR229C, strain ROT2, stronger effect = lower value 0.999 | locus YBR231C, strain swc5, stronger effect = lower value 0.98 | locus YCL011C, strain gbp2, stronger effect = lower value 0.949 | locus YCL016C, strain dcc1, stronger effect = lower value 0.965 | locus YCL029C, strain bik1, stronger effect = lower value 0.993 | locus YCL061C, strain MRC1, stronger effect = lower value 0.969 | locus YCL069W, strain vba3, stronger effect = lower value 0.968 | locus YCR088W, strain abp1, stronger effect = lower value 0.975 | locus YDL005C, strain med2, stronger effect = lower value 0.956 | locus YDL035C, strain GPR1, stronger effect = lower value 0.956 | locus YDL040C, strain nat1, stronger effect = lower value 0.982 | locus YDL074C, strain BRE1, stronger effect = lower value 0.886 | locus YDL101C, strain DUN1, stronger effect = lower value 0.958 | locus YDL185W, strain tfp1, stronger effect = lower value 1.02 | locus YDL192W, strain arf1, stronger effect = lower value 0.952 | locus YDR001C, strain nth1, stronger effect = lower value 0.98 | locus YDR069C, strain doa4, stronger effect = lower value 0.946 | locus YDR101C, strain arx1, stronger effect = lower value 0.992 | locus YDR137W, strain rgp1, stronger effect = lower value 0.916 | locus YDR159W, strain sac3, stronger effect = lower value 0.862 | locus YDR162C, strain NBP2, stronger effect = lower value 0.92 | locus YDR297W, strain sur2, stronger effect = lower value 0.974 | locus YDR318W, strain mcm21, stronger effect = lower value 0.99 | locus YDR334W, strain swr1, stronger effect = lower value 0.944 | locus YDR335W, strain msn5, stronger effect = lower value 0.979 | locus YDR388W, stronger effect = lower value 0.985 | locus YDR502C, strain sam2, stronger effect = lower value 0.978 | locus YEL003W, strain gim4, stronger effect = lower value 0.983 | locus YEL037C, strain rad23, stronger effect = lower value 0.964 | locus YEL061C, strain CIN8 (second series), stronger effect = lower value 0.978 | locus YEL061C, strain CIN8, stronger effect = lower value 0.937 | locus YER015W, strain faa2, stronger effect = lower value 0.974 | locus YER016W, strain bim1, stronger effect = lower value 0.988 | locus YER110C, stronger effect = lower value 1.01 | locus YER111C, strain swi4, stronger effect = lower value 0.947 | locus YER167W, strain BCK2, stronger effect = lower value 0.944 | locus YFR010W, strain ubp6, stronger effect = lower value 0.903 | locus YGL078C, strain dbp3, stronger effect = lower value 0.988 | locus YGL086W, strain mad1, stronger effect = lower value 0.981 | locus YGL167C, strain pmr1, stronger effect = lower value 0.984 | locus YGL173C, strain kem1, stronger effect = lower value 0.965 | locus YGL227W, strain vid30, stronger effect = lower value 0.979 | locus YGL240W, strain doc1, stronger effect = lower value 0.964 | locus YGL248W, strain PDE1, stronger effect = lower value 0.931 | locus YGL253W, strain hxk2, stronger effect = lower value 0.984 | locus YGR135W, strain pre9, stronger effect = lower value 0.967 | locus YGR252W, strain gcn5, stronger effect = lower value 1.03 | locus YHR013C, strain ard1, stronger effect = lower value 0.964 | locus YHR027C, strain rpn1, stronger effect = lower value 0.978 | locus YHR079C, strain IRE1 (second series), stronger effect = lower value 0.999 | locus YHR094C, strain hxt1, stronger effect = lower value 1.02 | locus YHR129C, strain ARP1, stronger effect = lower value 0.939 | locus YHR200W, strain rpn10, stronger effect = lower value 0.991 | locus YIL066C, strain RNR3, stronger effect = lower value 0.934 | locus YIL073C, strain SPO22, stronger effect = lower value 0.88 | locus YIL125W, strain kgd1, stronger effect = lower value 1.02 | locus YIR030C, strain dcg1, stronger effect = lower value 1.01 | locus YJL092W, strain hpr5, stronger effect = lower value 0.965 | locus YJL095W, strain BCK1 (second series), stronger effect = lower value 0.99 | locus YJL095W, strain BCK1, stronger effect = lower value 0.869 and 0.946 | locus YJL115W, strain asf1, stronger effect = lower value 0.954 | locus YJL129C, strain trk1, stronger effect = lower value 0.923 | locus YJL134W, strain LCB3, stronger effect = lower value 0.997 | locus YJL154C, strain vps35, stronger effect = lower value 0.959 | locus YJL168C, strain set2, stronger effect = lower value 1.01 | locus YJL187C, strain SWE1 (second series), stronger effect = lower value 0.946 | locus YJL187C, strain SWE1, stronger effect = lower value 0.986 | locus YJR043C, strain POL32, stronger effect = lower value 0.978 | locus YJR066W, strain TOR1, stronger effect = lower value 0.911
0.955 (inactive) and 0.825 (active): locus YHR030C, strain SLT2, stronger effect = lower value
active: locus YDR195W, strain ref2 0.662 | locus YDR392W, strain spt3, stronger effect = lower value 0.454 | locus YER155C, strain BEM2 (second series), stronger effect = lower value 0.777 | locus YER155C, strain BEM2, stronger effect = lower value 0.807 | locus YHR079C, strain IRE1, stronger effect = lower value 0.81 | locus YHR142W, strain chs7, stronger effect = lower value 0.75 | locus YJL164C, strain tpk1, stronger effect = lower value 0.915 | locus YJL166W, strain qcr8, stronger effect = lower value 0.902
